Assay outcomes (PubChem BioAssay)
A selection: hits, their analogues and other compounds. The true share with any hit is near 4.3%.
KKLEB cytotox = CF airway cell cytotoxicity counter-screen. activity change (cytotoxicity), % at 5 µM. KKLEB CF airway cells viability, ATPlite luminescence, overnight; active compounds read low; cells stimulated with P. aeruginosa culture filtrate. 360,000 compounds, 0.36% hits. AID 602141;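 active means corrected activity change at or below -50% at 5 µM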
HIF-2a inh = HIF-2a inhibition | 786-0 RCC cells HIF-2a reporter, luciferase luminescence, overnight | inhibition, % at 18.8 µM | 360,000 compounds, 0.72% hits;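 active means inhibition of the luminescence signal of 40% or more relative to plate controls, in a single-dose primary screen at 18.75 µM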
CHOP inhibitor = inhibitors of CHOP induction in ER stress response; CHO-K1 CHOP-promoter luciferase, tunicamycin-induced, 15-18 h; inhibition, % at 10 µM; 220,000 compounds, 3.8% hits;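 active means compounds that reduced the stress-induced luciferase reporter signal by more than about 70% of percent inhibition, limit read from the data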;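 further: 0% = tunicamycin plus vehicle and 100% = wells without tunicamycin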
TRPM1 prom inh = MITF TRPM1 promoter inhibition in SK-MEL-5 cells; SK-MEL-5 TRPM1 promoter luciferase, 24 h; inhibition, % at 12.5 µM; 330,000 compounds, 0.83% hits;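 active means mean inhibition across replicates of 60% or more, whatever share of single replicates reaches that level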
Peg3 promoter = inhibitors of Peg3 promoter. inhibition, % at 20 µM. 360,000 compounds, 1.7% hits. HeLa PEG-Prom luciferase reporter, luminescence, overnight;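 active means inhibition of at least 50% at 20 µM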
CF NFkB block = cystic fibrosis NF-kB activation inhibition. KKLEB NF-kB-GFP reporter, PAF-induced, GFP fluorescence overnight. 360,000 compounds, 0.86% hits. inhibition, % at 5 µM;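 active means at least 50% inhibition at 5 µM, scaled per plate between neutral and stimulator controls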;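 further: PAF is a Pseudomonas aeruginosa culture filtrate used as stimulus; plate controls were PAF-stimulated DMSO wells for no effect and unstimulated DMSO wells for full effect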
Mdm2-MdmX confirm = Mdm2/MdmX (human) interaction inhibition, confirmed; 740 compounds, 99% hits; inhibition, % at 8 µM; shares compounds with HIF-2a inh; SaOS-2 split-luciferase Mdm2/MdmX complementation, luminescence;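 active means mean inhibition of the luminescence signal across two replicates at or above 26 percent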
Target sequence (O15151 whole entry, looked up): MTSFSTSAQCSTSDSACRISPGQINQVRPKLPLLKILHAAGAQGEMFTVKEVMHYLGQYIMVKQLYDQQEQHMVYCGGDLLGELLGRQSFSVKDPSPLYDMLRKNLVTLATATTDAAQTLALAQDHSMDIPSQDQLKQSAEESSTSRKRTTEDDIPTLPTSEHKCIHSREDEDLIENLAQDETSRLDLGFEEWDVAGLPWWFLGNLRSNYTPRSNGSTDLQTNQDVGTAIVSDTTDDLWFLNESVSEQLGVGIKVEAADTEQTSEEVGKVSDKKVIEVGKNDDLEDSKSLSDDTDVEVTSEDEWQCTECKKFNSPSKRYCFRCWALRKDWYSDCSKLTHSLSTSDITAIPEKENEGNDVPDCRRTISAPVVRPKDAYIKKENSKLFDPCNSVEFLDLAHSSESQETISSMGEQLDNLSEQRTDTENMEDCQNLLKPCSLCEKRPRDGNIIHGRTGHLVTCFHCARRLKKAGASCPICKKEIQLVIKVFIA
Target sequence (Q00987 whole entry, looked up): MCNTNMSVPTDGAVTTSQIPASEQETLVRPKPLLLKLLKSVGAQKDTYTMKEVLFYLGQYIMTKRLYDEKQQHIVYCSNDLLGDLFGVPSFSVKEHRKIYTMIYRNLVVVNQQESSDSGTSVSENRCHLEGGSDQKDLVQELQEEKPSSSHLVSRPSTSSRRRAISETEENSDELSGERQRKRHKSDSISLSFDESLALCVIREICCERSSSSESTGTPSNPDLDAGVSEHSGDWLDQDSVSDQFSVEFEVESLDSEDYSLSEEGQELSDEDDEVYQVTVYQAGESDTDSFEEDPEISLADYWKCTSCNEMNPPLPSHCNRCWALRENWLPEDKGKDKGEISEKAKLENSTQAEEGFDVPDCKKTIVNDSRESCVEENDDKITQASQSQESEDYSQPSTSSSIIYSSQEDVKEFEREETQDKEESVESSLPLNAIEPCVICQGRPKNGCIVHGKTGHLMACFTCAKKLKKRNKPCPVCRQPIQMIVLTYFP
HIF-2a conf = HIF-2a inhibition, single concentration confirmation | shares compounds with HIF-2a inh | 786-0 RCC cells, HIF-2a luciferase reporter luminescence, overnight | inhibition, % at 18.8 µM | 1,800 compounds, 56% hits;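 active means mean inhibition across four replicates of at least 40 percent at the single tested concentration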
HIF-1a counter = counter-screen for HIF-2a inhibitors: HIF-1a inhibition in MiaPaCa-2 cells; shares compounds with HIF-2a inh; MiaPaCa-2 HIF-1a luciferase reporter, desferoxamine, overnight; inhibition, % at 18.8 µM; 1,800 compounds, 72% hits;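 active means mean inhibition of the reporter signal across four replicates at the single tested dose of 50% or more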
Active calls of the source: *; ? = inconclusive; . = no result shown.

SMILES	KKLEB cytotox	HIF-2a inh	CHOP inhibitor	TRPM1 prom inh	Peg3 promoter	CF NFkB block	Mdm2-MdmX confirm	HIF-2a conf	HIF-1a counter
CCOC(=O)c1nnc(-c2ccccc2)nc1Sc1c(Cl)cccc1Cl	-1.5	62.5*	13.6	14.0	64.0*	22.5	.	19.6	65.3*
Cc1nc2cc(C)c(C)cc2s1	-5.5	4.7	-0.5	0.3	1.1	1.6	.	.	.
CN(CC(=O)Nc1ccccc1Cl)C(=O)COC(=O)c1ccc(Cl)nc1	12.2	4.9	.	-2.8	2.9	0.1	.	.	.
N#Cc1cccc(C=C(C(=O)c2ccccc2)c2ccccc2)c1	.	40.8*	.	.	.	.	.	8.7	5.8
Cc1cccc(NC(=O)CCS(=O)(=O)c2ccc3c(c2)NC(=O)CS3)n1	-2.8	12.1	.	10.9	-5.1	-12.0	.	.	.
O=C(Nc1ccc(Cl)cc1)/C(=C/c1cccc(O)c1)c1nc2ccccc2s1	-90.8*	90.6*	106.7*	92.5*	101.1*	90.0*	102.5*	94.7*	106.0*
COc1cc(/C=C/[N+](=O)[O-])ccc1OC(=O)c1cc2ccccc2oc1=O	-4.0	61.0*	.	53.8	68.6*	35.2	.	34.4	38.2
NC(=O)c1cc2ccncc2c2ccccc12	-7.0	33.2	57.5	-8.5	-15.7	79.4*	98.0*	.	.
COc1ccc(/C=C/C(=O)C23CC4CC(CC(C4)C2)C3)cc1CN1CCOCC1	-5.6	43.7*	47.2	-2.1	48.4	13.4	.	2.5	42.1
Clc1cccc(NCc2nnc(SCc3ccccc3Cl)o2)c1	-4.4	-18.2	67.7	-12.7	-3.1	2.8	.	.	.
CCN(c1ccccc1)S(=O)(=O)c1ccc(Cl)c(NC(=O)CNCc2ccccc2OC)c1	18.2	12.9	.	14.4	21.5	7.6	.	.	.
Cc1ccc(S(=O)(=O)n2ccc3c2CCCC3=O)cc1	4.0	2.2	.	4.6	-1.9	-29.3	.	.	.
CC(C)Cc1nc2oc3c(Cl)ncnc3c2c2c1CCC2	-15.8	66.8*	-9.0	?	105.6*	35.3	102.7*	48.8*	107.8*
CCC(=O)Nc1nn(C)c2nc3c(C)cccc3cc12	-10.5	-7.1	19.9	5.0	22.9	13.1	.	.	.
O=C(COC(=O)C12CC3CC(CC(Br)(C3)C1)C2)Nc1ccc2[nH]c(=O)[nH]c2c1	6.6	11.2	.	-4.3	-15.8	-13.8	.	.	.
O=[N+]([O-])c1c(Nc2ccccc2O)cc(N2CCOCC2)c2nonc12	-13.8	50.8*	-6.6	-4.9	23.8	-4.9	.	22.5	71.6*
O=C(Nc1cccc(Cl)c1)c1cc(N=Nc2ccc([N+](=O)[O-])cc2Cl)ccc1O	-32.3	-83.9	36.3	41.5	79.0*	76.2*	95.5*	.	.
Cc1cc(C(=O)Nc2ccccc2N2CCOCC2)ccc1[N+](=O)[O-]	16.2	15.8	16.2	1.4	13.4	-3.7	.	.	.
O=C(COC(=O)CCCOc1ccc(Cl)cc1Cl)NCc1ccccc1	5.3	64.1*	33.5	-9.6	-3.1	-23.0	.	63.1*	53.7*
COc1ccc(C=O)c(-c2c(-c3ccccc3OC)sc3ccccc23)c1	.	4.3	.	.	.	.	.	.	.
Cc1nnnn1/C(=C\c1ccccc1)C(=O)OCC(=O)Nc1ccc(Cl)cc1F	-70.0*	88.2*	.	51.2	98.3*	84.0*	.	95.6*	56.5*
COc1ccc2nc(NC3=NC(C(=O)Nc4ccc(C)cc4)CC(=O)N3)nc(C)c2c1 (stereo not given)	.	.	-0.7	.	.	.	.	.	.
CCCCOC(=O)C1=C(C)N(C)C(=O)NC1c1cc2c(cc1Br)OCO2 (stereo not given)	-7.1	21.9	.	.	9.1	6.7	.	.	.
